Data as given in PubChem BioAssay (Tox21).
Results filed as inconclusive are left out. Calls of active or inactive are those of the source. The call rests on the fitted dose curve.

How the values were obtained:
[1] = target: Acetylcholinesterase (Homo sapiens) (UniProt P22303); assay: Acetylcholinesterase (AChE) small molecule antagonists: colormetric cell-based qHTS assay (AID 1347395); further: nearly all actives have a fitted effect of over 30% in size
Summary of the method: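 Cells (SH-SY5Y, 2,000 per well) are seeded and left overnight at 37 C. Compound is added for 30 min, then DTNB and acetylthiocholine for a further 90 min at 37 C before absorbance-based thiocholine detection.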

[2] = target: Acetylcholinesterase (Homo sapiens) (UniProt P22303); assay: Acetylcholinesterase (AChE) small molecule antagonists: enzyme-based qHTS assay (AID 1347397); details: Potency: AChE enzyme activity inhibition; outcome: AChE enzyme activity inhibition; further: nearly all actives have a fitted effect of over 55% in size
Summary of the method: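 Tox21 library chemicals are tested in qHTS format against recombinant human AChE. The enzyme, dispensed at 50 mU/mL, sits with compound for 30 min at room temperature. A DTNB–acetylthiocholine cocktail follows, and colour is read after 10 min.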

[3] = target: Acetylcholinesterase (Homo sapiens) (UniProt P22303); assay: Acetylcholinesterase (AChE) small molecule antagonists: fluorescence cell-based qHTS assay (AID 1347398); details: Potency: AChE activity; outcome: AChE activity; further: nearly all actives have a fitted effect of over 50% in size
Summary of the method: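 Cellular AChE inhibition: SH-SY5Y cells treated with test chemical for 30 min at 37 C, then acetylthiocholine hydrolysis followed over 40 min at room temperature via thiocholine-reactive Thiolite Green fluorescence (490/520 nm).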

[4] = target: Acetylcholinesterase (Homo sapiens) (UniProt P22303); assay: Acetylcholinesterase (AChE) small molecule antagonists: enzyme-based qHTS assay with human liver microsomes (AID 1347399); details: Potency: qHTS inhibition; outcome: qHTS inhibition; further: nearly all actives have a fitted effect of over 60% in size
Summary of the method: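 Recombinant human AChE (50 mU/mL in the enzyme mix) and human liver microsomes (0.25 mg/mL final) were preincubated with compound and NADPH (0.25 mg/mL final) for 30 min at 37 C. Acetylthiocholine/DTNB was then added; thiocholine was read colorimetrically after 10 min at room temperature.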
On the % scale 0 is the no-effect control and ±100 the full control effect.

Chain of Acetylcholinesterase (Homo sapiens) (P22303 whole entry, looked up): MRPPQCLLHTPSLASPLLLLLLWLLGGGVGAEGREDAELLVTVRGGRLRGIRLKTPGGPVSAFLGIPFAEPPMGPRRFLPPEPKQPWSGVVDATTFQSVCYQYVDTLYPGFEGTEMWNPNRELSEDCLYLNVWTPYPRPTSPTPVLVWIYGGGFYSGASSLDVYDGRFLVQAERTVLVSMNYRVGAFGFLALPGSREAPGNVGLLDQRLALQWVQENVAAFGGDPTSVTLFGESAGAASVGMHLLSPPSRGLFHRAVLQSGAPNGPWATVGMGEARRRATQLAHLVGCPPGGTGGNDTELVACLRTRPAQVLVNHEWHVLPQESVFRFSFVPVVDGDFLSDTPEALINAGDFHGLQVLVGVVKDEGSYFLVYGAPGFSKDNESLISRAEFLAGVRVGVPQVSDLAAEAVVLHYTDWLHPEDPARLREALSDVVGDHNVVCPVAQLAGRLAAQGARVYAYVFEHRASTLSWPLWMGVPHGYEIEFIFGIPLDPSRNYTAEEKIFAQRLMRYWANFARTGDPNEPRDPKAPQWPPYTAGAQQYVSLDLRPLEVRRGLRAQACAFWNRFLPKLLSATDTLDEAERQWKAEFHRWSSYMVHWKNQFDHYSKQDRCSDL

CC(Cc1ccccc1)(NC(=O)CN)c1ccccc1 (stereo not given)
inactive: Potency [1] | Potency [2] | Potency [3] | Potency [4]

CO[Si](CCCNCCC[Si](OC)(OC)OC)(OC)OC
inactive: Potency [1] | Potency [2] | Potency [3] | Potency [4]

OC(C#CCN1CCCC1)(c1ccccc1)c1ccccc1
inactive: Potency [1] | Potency [2] | Potency [3] | Potency [4]

Cc1ccc2ccc3cccc4ccc1c2c34
inactive: Potency [1] | Potency [2] | Potency [3] | Potency [4]

O=C(c1ccccc1)C1CCCCC1
inactive: Potency [1] | Potency [2] | Potency [3] | Potency [4]

CCCCN1CCCC1C(=O)Nc1c(C)cc(C)cc1C (stereo not given)
inactive: Potency [1] | Potency [2] | Potency [3] | Potency [4]

Cc1ccc(/C=N/n2c(-c3ccccc3)csc2=S)cc1
inactive: Potency [1] | Potency [2] | Potency [3] | Potency [4]

Cc1c(NC(C)C)c(=O)n(-c2ccccc2)n1C
inactive: Potency [1] | Potency [2] | Potency [3] | Potency [4]

CCN(CC)c1ccc(C(=C2C=CC(=[N+](CC)CC)C=C2)c2cc(S(=O)(=O)O)ccc2S(=O)(=O)[O-])cc1
inactive: Potency [1] | Potency [2] | Potency [3] | Potency [4]

COC(=O)/C=C\C(=O)O
inactive: Potency [1] | Potency [2] | Potency [3] | Potency [4]

COc1ccc(OC)c(OC)c1
inactive: Potency [1] | Potency [2] | Potency [3] | Potency [4]

CC(C)Cc1ccc(C(C)C(=O)OCc2ccccn2)cc1 (stereo not given)
inactive: Potency [1] | Potency [2] | Potency [3] | Potency [4]

NC(=O)c1ccccc1
inactive: Potency [1] | Potency [2] | Potency [3] | Potency [4]

O=C1CCCCCCCCCCCCCCCO1
inactive: Potency [1] | Potency [2] | Potency [3] | Potency [4]

CCC1(C)NC(=O)NC1=O (stereo not given)
inactive: Potency [1] | Potency [2] | Potency [3] | Potency [4]

CS(C)=O
inactive: Potency [1] | Potency [2] | Potency [3] | Potency [4]

C=CC(C)(O)CCCC(C)CCCC(C)CCCC(C)C (stereo not given)
inactive: Potency [1] | Potency [2] | Potency [3] | Potency [4]

CC(C)=CCC/C(C)=C/COC=O
inactive: Potency [1] | Potency [2] | Potency [3] | Potency [4]

COC(=O)c1cc(C(=O)OC)cc(S(=O)(=O)O)c1
inactive: Potency [1] | Potency [2] | Potency [3] | Potency [4]

CC[C@H]1O[C@]2(CC[C@@H]1C)C[C@@H]1C[C@@H](C/C=C(\C)C[C@@H](C)/C=C/C=C3\CO[C@@H]4[C@H](O)C(C)=C[C@@H](C(=O)O1)[C@]34O)O2
inactive: Potency [1] | Potency [2] | Potency [3] | Potency [4]

O=C1OC(=O)c2cc([N+](=O)[O-])ccc21
inactive: Potency [1] | Potency [2] | Potency [3] | Potency [4]

CC(C)CCOCc1ccccc1
inactive: Potency [1] | Potency [2] | Potency [3] | Potency [4]

CCc1cccc(C)c1N(C(=O)C(=O)O)C(C)COC (stereo not given)
inactive: Potency [1] | Potency [2] | Potency [3] | Potency [4]

CN(C(=O)C(Cl)Cl)c1ccc(OC(=O)c2ccco2)cc1
inactive: Potency [1] | Potency [2] | Potency [3] | Potency [4]

CC(CCc1ccc2c(c1)OCO2)NN (stereo not given)
inactive: Potency [1] | Potency [2] | Potency [3] | Potency [4]

CCCCCCCCc1ccc(S(=O)(=O)O)cc1
inactive: Potency [1] | Potency [2] | Potency [3] | Potency [4]

CC1(c2ccccc2)OC(C(=O)O)=CC1=O (stereo not given)
inactive: Potency [1] | Potency [2] | Potency [3] | Potency [4]

CCCCCCCCCCCCCCCCCC(=O)OCCCCCCCCCCCCCC(C)C
inactive: Potency [1] | Potency [2] | Potency [3] | Potency [4]

COc1cc2c(cc1OC)C(=O)CC2
inactive: Potency [1] | Potency [2] | Potency [3] | Potency [4]

CCCCCCCCC(CO)CCCCCC (stereo not given)
inactive: Potency [1] | Potency [2] | Potency [3] | Potency [4]

CCCCCCOC(=O)c1ccccc1
inactive: Potency [1] | Potency [2] | Potency [3] | Potency [4]

CC1=C(/C=C/C(C)=C/C=C/C(C)=C\C(=O)O)C(C)(C)CCC1
inactive: Potency [1] | Potency [2] | Potency [3] | Potency [4]

CCCCCCCCCCc1ccccc1
inactive: Potency [1] | Potency [2] | Potency [3] | Potency [4]

CCCCCN(CCCCC)C(=O)C(CCC(=O)O)NC(=O)c1ccc(Cl)c(Cl)c1 (stereo not given)
inactive: Potency [1] | Potency [2] | Potency [3] | Potency [4]

C[N+](C)(CCOc1ccccc1)Cc1cccs1
inactive: Potency [1] | Potency [2] | Potency [3] | Potency [4]

CC(C)C(O)C(C)(C)CO (stereo not given)
inactive: Potency [1] | Potency [2] | Potency [3] | Potency [4]

C(=C\c1ccccc1)/c1ccccc1
inactive: Potency [1] | Potency [2] | Potency [3] | Potency [4]

CC(=O)C=O
inactive: Potency [1] | Potency [2] | Potency [3] | Potency [4]

C=C(C)C(=O)OCC(C)(C)COC(=O)C(=C)C
inactive: Potency [1] | Potency [2] | Potency [3] | Potency [4]

[O]=[Mo](=[O])=[O]
inactive: activity, negative = inhibition [1] 2.74% [at 23.6 µM] | activity change, negative = inhibition [2] 0.153% [at 23.6 µM] | activity change, negative = inhibition [3] 0.826% [at 23.8 µM] | activity change, negative = inhibition [4] 0.081% [at 23.6 µM]
